According to PubChem BioAssay (Tox21):
Records with an inconclusive call do not appear. Values without a mark were called inactive. Active and inactive are the calls of the source. Calls follow the shape of the dose curve; as a rule, active = well fitted activation curve with a large enough effect in the repeat runs; inconclusive = weak or mixed curves; inactive = flat fitted curve, though single readings scatter.

Assay: A CellTox Green Cytotoxicity Assay to monitor cytotoxicity in HepG2 cells - 40 hour (AID 1224879); also: nearly all actives have a fitted effect of over 40% in size
Settings: CellTox Green fluorescence; series mostly up to 76.8 µM; cytotoxicity increase: at the top concentration
Excerpt: National Center for Advancing Translational Sciences [NCATS]
NIH Chemical Genomics Center [NCGC]
U.S. Environmental Protection Agency [EPA]
National Institutes of Environmental Health Sciences [NIEHS]
National Toxicology Program [NTP]
Cell-based models are critical for drug discovery. Determining the natural cytotoxic effects resulting from test compounds is an essential research activity. A CellTox Green Cytotoxicity Assay to monitor cytotoxicity in real time of continues cell culture during 40 hours of the compound treatment was used to screen Tox21 10K library compounds in HepG2 cells. CellTox Green Cytotoxicity Assay is a nonlytic, homogeneous, biofluorescent method to measure cytotoxicity in cell culture after experimental manipulation. The assay system uses a proprietary asymmetric cyanine dye that is excluded from viable cells but preferentially stains the dead cell's DNA. […] Viable cells produce no appreciable increases in fluorescence. Therefore, the fluorescence signal produced by the binding interaction with dead cell DNA is proportional to cytotoxicity.
The mixture of HepG2 cell suspension and reagents were dispensed at 600cells/6 ul/well in 1536-well tissue culture treated black solid bottom plates using a Multidrop dispenser. After the assay plates were incubated at a 37 C/5% CO2 incubator for 5 hours, 23 nL of compounds dissolved in DMSO, positive and negative controls was transferred to the assay plate by a pintool work station. The plates were incubated at 37 C for 40 hours. The fluorescence intensity were measured at 0h, 8h, 16h, 24h, 32h and 40h time points using ViewLux plate reader during compound treatment.
% is scaled to controls: 0 for no effect and ±100 for the full control effect; potency is read from the fitted curve at half-maximal effect.

SMILES	cytotoxicity increase	Potency
O=C1C(O)=C(O)C(=O)C(O)=C1O	-18.9% [at 35.3 µM]	
O=C(CS)Nc1ccccc1	-3.06% [at 35.3 µM]	
CCCCc1nc2cccnc2n1Cc1ccc(-c2ccccc2-c2nnn[nH]2)cc1	-11.5%	
Cc1cccc(Nc2ccccc2)c1		38.9 µM (active)
CC(C)CC(=O)C1C(=O)c2ccccc2C1=O	14.4%	
CCCCC(CC)CN1C(=O)C2C3C=CC(C3)C2C1=O (stereo not given)	28.1%	
CN(C)CCCN1c2ccccc2Sc2ccccc21		23.9 µM (active)
COC(C)(C)CCO	-15%	
CN(C)CCN(Cc1ccc(Cl)cc1)c1ccccn1	23.8% [at 35.3 µM]	
CN(C)CCN(Cc1ccccc1)c1ccccn1	27.2% [at 35.3 µM]	
C#CCN(C)CCCOc1ccc(Cl)cc1Cl		6.01 µM (active)
Clc1ccc2c(c1)CCc1cccnc1C2=C1CCNCC1		23.9 µM (active)
CC(C)OC(=O)C(C)N(C(=O)c1ccccc1)c1ccc(F)c(Cl)c1 (stereo not given)	-1.02%	
CCC(Cl)CCC(Cl)C(Cl)CC(Cl)C(Cl)C(Cl)CCl (stereo not given)	-1.5%	
CCOc1ccc(N=Nc2ccc(/C=C/c3ccc(N=Nc4ccc(OCC)cc4)cc3S(=O)(=O)O)c(S(=O)(=O)O)c2)cc1	-51.3%	
COc1cccc(N(C)C(=S)Oc2ccc3c(c2)CCCC3)n1	-0.609% [at 35.3 µM]	
OCc1cc(C(O)CNCCCCCCOCCCCc2ccccc2)ccc1O (stereo not given)		23.9 µM (active)
Cc1cccc(C)c1NC(=O)CN(CC(=O)O)CC(=O)O	0.538% [at 35.3 µM]	
C=C(C)C(=O)OCCO	-0.709%	
C[Si](C)(CCCN)O[Si](C)(C)CCCN	-0.273%	

SMILES	cytotoxicity increase	Potency
CC[N+]1(CC)CCC(=C(c2ccccc2)c2ccccc2)C1C (stereo not given)	3% [at 35.3 µM]	
C=C1[C@H]2CC[C@@H]3[C@H]2C(C)(C)CCC[C@]13C	-11.5%	
COc1cc2nc(Cl)nc(N)c2cc1OC	-8.92% [at 35.3 µM]	
CC(C)(C)Cl	-0.333%	
CCCCC/C=C\C/C=C\CCCCCCCC(=O)NC(C)c1ccccc1 (stereo not given)	-14.3% [at 35.3 µM]	
C[C@H](CCC(=O)O)[C@H]1CC[C@H]2[C@@H]3CC[C@@H]4C[C@H](O)CC[C@]4(C)[C@H]3C[C@H](O)[C@]12C	19.3%	
C[C@@H]1C[C@H]2[C@@H]3CCC4=CC(=O)C=C[C@]4(C)[C@@]3(F)[C@@H](O)C[C@]2(C)[C@@]1(O)C(=O)COC(=O)c1ccncc1	-20.1% [at 35.3 µM]	
COc1ccc(C(=O)Nc2nc3ccccc3c(NCc3ccccc3)c2C#N)cc1	-4.08%	
Cc1cc(C(=O)O)ccc1[N+](=O)[O-]	3.16%	
O=C(O)C1(C(=O)O)CCC1.[NH2-].[NH2-].[Pt+2]	-55.7% [at 35.3 µM]	
CCCCCCCCCc1ccc(OCCOCCO)cc1		20.5 µM (active)
CCOC(=O)Cc1cccc2ccccc12		21.9 µM (active)
CC1=CCCC(C)(C)C12CCC(C)O2 (stereo not given)	-3.47%	
CC(C)C[C@H]1C(=O)N2CCC[C@H]2[C@]2(O)O[C@](NC(=O)[C@@H]3C=C4c5cccc6[nH]c(Br)c(c56)C[C@H]4N(C)C3)(C(C)C)C(=O)N12	-15.8% [at 35.3 µM]	
CC(=O)c1ccc2c(c1)N(CCCN1CCC(CCO)CC1)c1ccccc1S2		23.9 µM (active)
O=C1CCC(=O)O1	-5.36%	
CCO[Si](CCCCl)(OCC)OCC	-0.274%	
Cc1nn(C)c(Oc2ccccc2)c1/C=N/OCc1ccc(C(=O)OC(C)(C)C)cc1	1.08%	
Nc1ccc(N)c2c1C(=O)c1ccccc1C2=O	-28.8%	
CC(=O)OC[C@H]1O[C@@H](n2ncc(=O)[nH]c2=O)[C@H](OC(C)=O)[C@@H]1OC(C)=O	14.6% [at 35.3 µM]	
